Experiment in all cases: NCI-60 one-dose screen, 48 h (100 = growth as untreated, 0 = no growth, -100 = all killed)
What all share (conditions): 10 µM unless noted

For assay [1], the system named is RPMI-8226 leukemia.
For assay [2], the system named is OVCAR-8 ovarian.
The subject of assay [3] is OVCAR-5 ovarian.
Assay [4] has as its system OVCAR-4 ovarian.
The test system of assay [5] is IGROV1 ovarian.
Assay [6] relates to OVCAR-3 ovarian.
Assay [7] deals with HS 578T breast.
Assay [8] has as its system NCI/ADR-RES ovarian.
In assay [9] the test system is BT-549 breast.
In assay [10] the test system is MDA-MB-435 melanoma.
Assay [11] relates to SW-620 colon.
Assay [12] has as its system MCF7 breast.
Assay [13] deals with HCT-116 colon.
In assay [14] the test system is HCC-2998 colon.
The subject of assay [15] is KM12 colon.
Assay [16] concerns SK-OV-3 ovarian.
In assay [17] the test system is T-47D breast.

The panel holds about 83,000 compounds, 20% with a hit somewhere; the sample as a whole holds those more often.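 Each cell line was grown in a 96-well plate and treated with one concentration of compound for 48 hours. Values below 10 were considered active.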 Values without a mark were called inactive. The source made the active and inactive calls.

Regarding `CCCCCCCCCCCCCCCCCCOc1cccc(CCOP(=O)(O)OCC[N+](C)(C)C)c1`, the growth in [1] is 86.9%; in assay [2], 95%; in [3], 101%; in [4], 91.4%; in [5], 39%; in assay [6] it was 86.9%. For the same compound, the growth in [7] is 93.1%; in assay [8], 94.1%; in [9] it was 92.5%; in assay [10], 93.6%; in [11], 94.3%; in assay [12], 88.8%. Moreover, the results for the growth in [13], in assay [14] and in [15] were 70%, 82.5% and 50.1%, respectively.

Take `Cc1cc(Cl)ccc1OC(C)C(=O)Nc1nnc(C2CC2)s1` (stereo not given): the growth was 89.6% in assay [1]; 111% in [2]; 98.7% in assay [3]; 104% in assay [4]; 103% in assay [16]; 110% in assay [6]. The growth in assay [7] is -24.6% (active); in assay [8], 96.6%; in assay [17] it was 90.9%; in assay [9], 116%; in assay [10], 102%; in [11], 103%. The growth in assay [12] is 112%; in [13], 94.7%; in assay [15], 107%.

`COc1ccc2c(c1)C=CC(C#N)N2C(=O)c1ccccc1` (stereo not given): the growth in assay [1] is 22%; in assay [2], 15.4%; in [3], 47.1%; in assay [4], 25.4%; in [6] it was -23.7% (active); in [7], 14.9%. The growth was 6.62% (active) in assay [8]; 69.8% in assay [17]; 0.256% (active) in [9]; -52.4% (active) in assay [10]; 21.6% in assay [11]; 15% in [12]. For the same compound, the growth in assay [13] was 8.13% (active); in [14] it was 18.6%; in [15], 13.4%.

Regarding `NS(=O)(=O)c1ccc(CN2C(=O)c3cccc4cccc(c34)C2=O)cc1`, the growth in assay [1] was 87.2%; in assay [2] it was 91.9%; in assay [3] it was 89.6%; in assay [4], 119%; in [16] it was 101%; in [6] it was 98.5%. The growth in assay [8] is 98%; in assay [17], 78.1%; in assay [9], 96.2%; in assay [10] it was 114%; in [11], 104%; in assay [12], 93.9%. For the same compound, the growth was 92.7% in assay [13], 107% in assay [14] and 99.1% in assay [15].

As for `C=C1C(=O)O[C@H]2[C@H]1CC/C(COC(=O)NCc1ccc(OC)cc1)=C\CC[C@@]1(C)O[C@@H]21`, the growth is 25.8% in assay [1]; 21.5% in assay [2]; 78.2% in assay [3]; 41.2% in [4]; 84.8% in [16]; 5.71% (active) in assay [6]. Also, the growth in assay [7] was 59.2%; in assay [8], 86.9%; in assay [17], 17.5%; in [9], 29.7%; in assay [10] it was 46.9%; in [11] it was 1.83% (active). Moreover, the growth was 15.2% in assay [12], -48.7% (active) in assay [13], 83.5% in [14] and 73.8% in [15].

As for `O=c1c2cccc3c(Nc4ccc(F)cc4)ccc(c32)c2nc3ccccc3n12`, the growth was 57.4% in assay [1]; 89.3% in assay [2]; 84.8% in assay [3]; 76% in assay [4]; 101% in [16]; 94% in assay [6]. Further, the growth was 73.6% in assay [7]; 91.4% in assay [8]; 23.4% in assay [17]; 87.5% in assay [9]; 99.6% in assay [10]; 88% in assay [11]. In addition, the growth in assay [12] is 10.1%; in [13] it was 93.9%; in [14] it was 76.1%; in [15], 74.4%.

Take `N=C(N)c1ccc(-c2ccc(-c3ccc(Cl)cc3)o2)nc1`: the growth is -62.4% (active) in assay [1]; -43.4% (active) in assay [2]; -83.8% (active) in assay [3]; -73.6% (active) in assay [4]; -60.6% (active) in assay [5]; -98.3% (active) in assay [6]. Moreover, the growth in assay [7] was -57.2% (active); in [8], -69.7% (active); in assay [17], -75.4% (active); in [9], -88% (active); in assay [10] it was -84.5% (active); in assay [11], -93.4% (active). Also, the growth in [12] was -81.4% (active); in [13], -84.4% (active); in assay [14], -71.9% (active); in assay [15] it was -93.4% (active).

In the case of `COc1ccc(/C(=N\O)c2cc(OC)c(OC)c(OC)c2)c(OC)c1N`, the growth in assay [2] was 18%; in assay [3] it was 47.8%; in assay [4], 42.9%; in assay [16], 43%; in [5] it was 46.1%; in assay [6], -25.1% (active). The growth in assay [7] is 7.51% (active); in [8] it was 18.2%; in assay [17] it was 45.1%; in assay [9], 2.29% (active); in assay [10] it was -66.3% (active); in assay [11], 23.4%. The growth in [12] is 15.6%; in assay [13], 7.66% (active); in assay [14], 35.7%; in [15], 11.7%.

For `COc1ccccc1OCC(=O)Nc1sc2c(c1C(N)=O)CCC2`, the growth in [1] was 66.2%; in [2], 76.9%; in assay [3], 107%; in assay [4], 83.2%; in assay [5], -10.4% (active); in [6], 92.1%. Also, the growth was 55.5% in assay [7]; 79.1% in [8]; 62.5% in [17]; 85.6% in assay [9]; 78.9% in [10]; 64.5% in [11]. Besides, the growth in [12] is 27.8%; in [13], 63.1%; in assay [14] it was 58.8%; in assay [15], 105%.

Take `O=C(c1ccccc1)C(Cl)C(Cl)c1ccccc1` (stereo not given): the growth in assay [1] is -5.33% (active); in assay [2], -1.77% (active); in assay [3], 113%; in assay [4], 41.2%; in assay [16], 138%; in assay [6] it was 2.77% (active). The growth in assay [7] is 83.7%; in [8], 80.2%; in assay [17], -1.59% (active); in assay [9], 96.5%; in assay [10], 33.7%; in [11], -41.3% (active). Moreover, the growth in assay [13] is 7.77% (active); in [14], 98.1%; in assay [15], 81.3%.
